Test results as given in the antibiotic and cytotoxicity screens of Wong et al. (2023).
Out of some 39,000 compounds screened, about 500 (1.3%) were called active. The sample as a whole holds a higher share of actives than the screen did.

system: S. aureus RN4220; experiment: growth inhibition call (relative growth <= 0.2); conditions: 50 µM

Growth inhibition call, inactive:
O=C(CN1CCOCC1)N[C@H]1CC[C@H](CCNS(=O)(=O)c2ccccc2F)O[C@H]1CO
CN1CCN(CC(=O)N2c3ccccc3C(=O)Nc3cccnc32)CC1.Cl.Cl
C[C@H]1CN([C@@H](C)CO)C(=O)Cc2cc(NC(=O)CCN3CCOCC3)ccc2O[C@H]1CN(C)Cc1ccccc1
C[C@H](CO)N1C[C@H](C)[C@@H](CN(C)Cc2ccc(C(F)(F)F)cc2)OCCCC[C@H](C)Oc2ccc(NS(=O)(=O)c3cn(C)cn3)cc2C1=O
Cc1noc(C)c1S(=O)(=O)Nc1ccc2c(c1)C(=O)N([C@@H](C)CO)C[C@@H](C)[C@@H](CN(C)C(=O)NC(C)C)O2
C[C@H](CO)N1C[C@H](C)[C@@H](CN(C)C(=O)Nc2ccccc2)Oc2c(NC(=O)C3CCOCC3)cccc2C1=O
COc1ccccc1CNC(=O)C[C@@H]1CC[C@H]2[C@@H](COC[C@H](O)CN2C(=O)Nc2ccc(Cl)cc2)O1
COc1ccc(S(=O)(=O)N(C)C[C@@H]2OCCCC[C@@H](C)Oc3ccc(NC(=O)NC4CCCCC4)cc3C(=O)N([C@H](C)CO)C[C@H]2C)cc1
O=C(C[C@@H]1C=C[C@@H](NS(=O)(=O)c2ccc(F)cc2)[C@H](CO)O1)N1CCC(Cc2ccccc2)CC1
C[C@H](CO)N1C[C@H](C)[C@@H](CN(C)C(=O)Nc2ccc3c(c2)OCCO3)OCc2cn(nn2)CCCC1=O
CCNC(=O)C[C@@H]1CC[C@H]2[C@@H](COC[C@H](O)CN2C(=O)Nc2c(C)noc2C)O1
Cc1noc(C)c1S(=O)(=O)N(C)C[C@@H]1Oc2ccc(NS(=O)(=O)c3ccc(F)cc3)cc2C(=O)N([C@H](C)CO)C[C@@H]1C
Cc1noc(C)c1S(=O)(=O)Nc1ccc2c(c1)CC(=O)N([C@@H](C)CO)C[C@H](C)[C@@H](CN(C)Cc1ccncc1)O2
O=P(O)(O)C(Sc1ccc(Cl)cc1)P(=O)(O)O
C[C@@H]1CN([C@@H](C)CO)C(=O)c2cc(NC(=O)Nc3ccc(F)cc3)ccc2O[C@@H](C)CCCCO[C@@H]1CN(C)C(=O)NC1CCCCC1
CO[C@@H]1CN(C)C(=O)c2ccc(NS(=O)(=O)CC(F)(F)F)cc2OC[C@H](C)N(Cc2nccs2)C[C@H]1C
C[C@H](CO)N1C[C@H](C)[C@H](CN(C)S(=O)(=O)c2ccc(F)cc2)Oc2ncc(-c3ccncc3)cc2C1=O
O=c1c(O)nnc2n1CCN2c1ccccc1
C=CC[n+]1ccccc1/C=N/O
Cc1ccc(S(=O)(=O)N(C)C[C@@H]2Oc3ccc(NC(=O)CCN4CCOCC4)cc3CC(=O)N([C@@H](C)CO)C[C@@H]2C)cc1
COc1cccc2c1C(=O)c1c(O)c3c(c(O)c1C2=O)CC(O)(C(C)=O)CC3OC1CC(N)C(O)C(C)O1.Cl (stereo not drawn)
COc1ccc(S(=O)(=O)Nc2ccc3c(c2)CC(=O)N([C@@H](C)CO)C[C@H](C)[C@H](CN(C)C(=O)Nc2c(C)noc2C)O3)cc1
Cc1ccc(S(=O)(=O)N(C)C[C@H]2OCCCC[C@H](C)Oc3ccc(NC(=O)NC4CCCCC4)cc3C(=O)N([C@H](C)CO)C[C@@H]2C)cc1
C[C@@H]1CCCCO[C@H](CN(C)C(=O)Nc2ccc3c(c2)OCO3)[C@H](C)CN([C@H](C)CO)C(=O)c2cc(NS(=O)(=O)c3ccc(F)cc3)ccc2O1
CC(C)NC(=O)N[C@@H]1CC[C@H](CCN)O[C@@H]1CO
COc1ccc(OCCN2CCC(C(=O)N[C@@H](c3ccc(F)cc3)c3ccc4ccccc4n3)CC2)cc1
C[C@@H]1CN([C@H](C)CO)C(=O)Cc2cc(NC(=O)Nc3ccc4c(c3)OCO4)ccc2O[C@H]1CN(C)C(=O)Nc1ccc(C(F)(F)F)cc1
COC(=O)c1c(C)cc(OC(=O)c2c(C)cc(O)c(C=O)c2O)c(C)c1O
C[C@@H]1CN([C@@H](C)CO)C(=O)CCCn2nncc2CO[C@@H]1CN(C)S(=O)(=O)c1ccccc1C#N
C[C@@H]1CN([C@H](C)CO)C(=O)c2cc(NC(=O)Nc3cccc4ccccc34)ccc2O[C@@H](C)CCCCO[C@H]1CN(C)S(=O)(=O)c1ccc(F)cc1
C[C@@H]1CCCCO[C@@H](CN(C)C(=O)Nc2ccc3c(c2)OCO3)[C@@H](C)CN([C@@H](C)CO)C(=O)c2cc(NC(=O)Nc3ccc(F)cc3)ccc2O1
C[C@H](CO)N1C[C@H](C)[C@H](CN(C)C(=O)Nc2ccccc2)OCCCC[C@H](C)Oc2ccc(NC(=O)Nc3ccc(F)cc3)cc2C1=O
C=c1ccc(S(=O)(=O)NC[C@@H](C)O)cc1=C1NN=C2c3ccccc3C(C)=NN21
C[C@H](O)C#Cc1cnc2c(c1)C(=O)N([C@H](C)CO)C[C@@H](C)[C@@H](CN(C)Cc1cncnc1)O2
COc1ccc(S(=O)(=O)N(C)C[C@H]2Oc3ccc(NS(=O)(=O)c4c(C)noc4C)cc3C(=O)N([C@@H](C)CO)C[C@@H]2C)cc1
CCCCCOc1ccc([C@H]2C(C(=O)c3ccc4c(c3)OCCO4)=C(O)C(=O)N2Cc2ccco2)cc1
C[C@H]1CN([C@@H](C)CO)C(=O)c2cccc(NS(=O)(=O)c3cn(C)cn3)c2O[C@H]1CN(C)S(=O)(=O)c1ccccc1
Cc1ccc(S(=O)(=O)O)cc1.NC1CCN(c2nc3c(cc2F)c(=O)c(C(=O)O)cn3-c2ccc(F)cc2F)C1.O (stereo not drawn)
COc1cc2nc(N3CCCN(Cc4ccccc4)CC3)nc(Nc3ccc(F)c(Cl)c3)c2cc1OC
CNC(=O)Cn1cc(Br)cn1
COc1ccc(S(=O)(=O)Nc2ccc3c(c2)CC(=O)N([C@@H](C)CO)C[C@H](C)[C@@H](CN(C)S(C)(=O)=O)O3)cc1
O=C(OCc1ccccc1)c1cccnc1
Cc1ccc(-c2cnc3c(c2)C(=O)N([C@H](C)CO)C[C@@H](C)[C@H](CN(C)C(=O)Cc2cccnc2)O3)cc1
C[C@H](CO)N1C[C@H](C)[C@H](CN(C)Cc2ccc(C(=O)O)cc2)OCCCC[C@H](C)Oc2ccc(NS(=O)(=O)c3ccc(F)cc3)cc2C1=O
Nc1nnc(-c2ccno2)o1
C[C@@H]1CN([C@@H](C)CO)C(=O)c2cccc(NC(=O)Nc3ccc(C(F)(F)F)cc3)c2O[C@H]1CN(C)C(=O)Nc1ccc2c(c1)OCO2
OC1(c2ccc(Cl)c(C(F)(F)F)c2)CCN(CCCC(c2ccc(F)cc2)c2ccc(F)cc2)CC1 [listing 1 of 2 here]
O=c1[nH]c(=O)c2ccccc2[nH]1

Growth inhibition call, active:
O=C(O)c1cc(F)c2nc(N3[C@@H]4CC[C@H]3C[C@@H](OCc3c(-c5ccccc5OC(F)(F)F)noc3C3CC3)C4)sc2c1
COc1ccc(NC(=O)N2CCCCN3[C@H](COCCN(C)C)[C@H](c4ccc(C#Cc5ccccc5)cc4)[C@@H]3C2)cc1
NC(=O)c1cc[n+](CC2=C(C(=O)[O-])N3C(=O)C(NC(=O)Cc4cccs4)C3SC2)cc1 (stereo not drawn)
CN1CCN(c2c(F)cc3c(=O)c(C(=O)O)cn4c3c2SCC4)CC1
COc1cccc2c1C(=O)c1c(O)c3c(c(O)c1C2=O)C[C@@](O)(C(C)=O)C[C@@H]3O[C@H]1C[C@H](N)[C@H](O)[C@H](C)O1
COC1C(O)CC(=O)OC(C)CC=CC=CC(O)C(C)CC(CC=O)C1OC1OC(C)C(OC2CC(C)(O)C(OC(=O)CC(C)C)C(C)O2)C(N(C)C)C1O (stereo not drawn) [KITASAMYCINS [A1 shown]]
CC(=CC(=O)OCCCCCCCCC(=O)O)CC1OCC(CC2OC2C(C)C(C)O)C(O)C1O (stereo not drawn)
CO[C@@H]1[C@@H](O[C@@H]2O[C@H](C)[C@@H](O[C@H]3C[C@@](C)(O)[C@@H](OC(=O)CC(C)C)[C@H](C)O3)[C@H](N(C)C)[C@H]2O)[C@@H](CC=O)C[C@@H](C)[C@@H](O)/C=C\C=C/C[C@@H](C)OC(=O)C[C@H]1OC(C)=O
Cc1onc(-c2ccccc2)c1C(=O)NC1C(=O)N2C1SC(C)(C)C2C(=O)[O-].[Na+] (stereo not drawn)
COc1ccc(Cc2cnc(N)nc2N)cc1OC
CO[C@H](CN(C)S(=O)(=O)c1cn(C)cn1)[C@@H](C)CN(C(=O)Nc1ccc(C(F)(F)F)cc1)[C@@H](C)CO
Cl.NC1CCN(c2c(F)cc3c(=O)c(C(=O)O)cn(C4CC4)c3c2Cl)C1 (stereo not drawn)
O=C(N[C@@H](c1ccc(F)cc1)c1ccc2ccccc2n1)C1CCN(CCOc2ccc(F)cc2)CC1
O=C(C[C@@H]1CC[C@H]2[C@@H](COC[C@@H](O)CN2S(=O)(=O)c2ccc(Cl)cc2)O1)NCC1CCCCC1
OC1(c2ccc(Cl)c(C(F)(F)F)c2)CCN(CCCC(c2ccc(F)cc2)c2ccc(F)cc2)CC1 [listing 2 of 2 here]
